Only a selection was taken, and the strongest signals are over-represented in it overall.
How the values were obtained:
Test in all cases: glycan array binding signal (z-score within array); higher = stronger binding
Details in all cases: glycan notation: IUPAC condensed, linker removed
Fuc(a1-2)Gal = biological target: Fuc(a1-2)Gal
In short: (§1)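 The Consortium for Functional Glycomics database supplied 3228 glycan arrays, of which those lacking an available protein sequence were dropped. The binding signal, a within-array Z-score, was averaged across arrays of the same protein sequence and across linkers. Negative scores can be read as non-binding.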

[1] = biological target: Fuc(a1-2)Gal(b1-3)GlcNAc(b1-2)Man(a1-3)[Fuc(a1-2)Gal(b1-3)GlcNAc(b1-2)Man(a1-6)]Man(b1-4)GlcNAc(b1-4)GlcNAc
In short: as §1

[2] = biological target: Fuc(a1-2)Gal(b1-3)GlcNAc(b1-3)[Neu5Ac(a2-6)Gal(b1-4)GlcNAc(b1-6)]Gal(b1-4)Glc
In short: as §1

Fuc(a1-2)Gal(b1-4)Glc6S = biological target: Fuc(a1-2)Gal(b1-4)Glc6S
In short: as §1

Fuc(a1-2)Gal(b1-4)GlcNAc = biological target: Fuc(a1-2)Gal(b1-4)GlcNAc
In short: as §1

Fuc(a1-2)[Gal(a1-3)]Gal = biological target: Fuc(a1-2)[Gal(a1-3)]Gal
In short: as §1

[3] = biological target: Fuc(a1-2)[Gal(a1-3)]Gal(b1-3)GlcNAc(b1-2)Man(a1-3)[Fuc(a1-2)[Gal(a1-3)]Gal(b1-3)GlcNAc(b1-2)Man(a1-6)]Man(b1-4)GlcNAc(b1-4)[Fuc(a1-6)]GlcNAc
In short: as §1

[4] = biological target: Fuc(a1-2)[Gal(a1-3)]Gal(b1-4)GlcNAc
In short: as §1

[5] = biological target: Fuc(a1-2)[GalNAc(a1-3)]Gal(b1-4)GlcNAc(b1-2)Man(a1-3)[Fuc(a1-2)[GalNAc(a1-3)]Gal(b1-4)GlcNAc(b1-2)Man(a1-6)]Man(b1-4)GlcNAc(b1-4)GlcNAc
In short: as §1

[6] = biological target: Fuc(a1-2)[GalNAc(b1-3)]Gal
In short: as §1

[7] = biological target: Fuc(a1-3)[Gal(b1-4)]Glc6S
In short: as §1

[8] = biological target: Fuc(a1-3)[Gal(b1-4)]GlcNAc(b1-3)Gal(b1-3)[Fuc(a1-4)]GlcNAc
In short: as §1

Fuc(a1-4)GlcNAc = biological target: Fuc(a1-4)GlcNAc
In short: as §1

[9] = biological target: Gal(a1-3)Gal(b1-4)GlcNAc(b1-2)Man(a1-3)[Gal(a1-3)Gal(b1-4)GlcNAc(b1-2)Man(a1-6)]Man(b1-4)GlcNAc(b1-4)GlcNAc
In short: as §1

Gal(a1-3)GalNAc = biological target: Gal(a1-3)GalNAc
In short: as §1

[10] = biological target: Gal(a1-4)Gal(b1-3)GlcNAc(b1-2)Man(a1-3)[Gal(a1-4)Gal(b1-3)GlcNAc(b1-2)Man(a1-6)]Man(b1-4)GlcNAc(b1-4)GlcNAc
In short: as §1

Gal(a1-4)Gal(b1-4)GlcNAc = biological target: Gal(a1-4)Gal(b1-4)GlcNAc
In short: as §1

[11] = biological target: Gal(a1-4)Gal(b1-4)GlcNAc(b1-2)Man(a1-3)[Gal(a1-4)Gal(b1-4)GlcNAc(b1-2)Man(a1-6)]Man(b1-4)GlcNAc(b1-4)GlcNAc
In short: as §1

Gal(a1-4)GlcNAc = biological target: Gal(a1-4)GlcNAc
In short: as §1

[12] = biological target: Gal(b1-3)GlcNAc(b1-2)Man(a1-3)[Gal(b1-3)GlcNAc(b1-2)Man(a1-6)]Man(b1-4)GlcNAc(b1-4)GlcNAc
In short: as §1

[13] = biological target: Gal(b1-3)GlcNAc(b1-2)Man(a1-3)[Gal(b1-3)GlcNAc(b1-2)Man(a1-6)]Man(b1-4)GlcNAc(b1-4)[Fuc(a1-6)]GlcNAc
In short: as §1

[14] = biological target: Gal(b1-3)GlcNAc(b1-2)Man(a1-3)[GlcNAc(b1-4)][Gal(b1-3)GlcNAc(b1-2)Man(a1-6)]Man(b1-4)GlcNAc(b1-4)GlcNAc
In short: as §1

[15] = biological target: Gal(b1-3)GlcNAc(b1-2)[Gal(b1-3)GlcNAc(b1-6)]Man(a1-6)[Gal(b1-3)GlcNAc(b1-2)Man(a1-3)]Man(b1-4)GlcNAc(b1-4)GlcNAc
In short: as §1

[16] = biological target: Gal(b1-3)GlcNAc(b1-3)Gal(b1-3)GlcNAc
In short: as §1

[17] = biological target: Gal(b1-3)[Fuc(a1-4)]GlcNAc(b1-3)Gal(b1-4)[Fuc(a1-3)]GlcNAc
In short: as §1

[18] = biological target: Gal(b1-4)GlcNAc(a1-6)Gal(b1-4)GlcNAc
In short: as §1

[19] = biological target: Gal(b1-4)GlcNAc(b1-2)Man(a1-3)Man(b1-4)GlcNAc(b1-4)GlcNAc
In short: as §1

[20] = biological target: Gal(b1-4)GlcNAc(b1-2)Man(a1-3)[GlcNAc(b1-2)Man(a1-6)]Man(b1-4)GlcNAc(b1-4)GlcNAc
In short: as §1

[21] = biological target: Gal(b1-4)GlcNAc(b1-3)Gal(b1-4)GlcNAc(b1-2)Man(a1-3)[Gal(b1-4)GlcNAc(b1-3)Gal(b1-4)GlcNAc(b1-2)Man(a1-6)]Man(b1-4)GlcNAc(b1-4)[Fuc(a1-6)]GlcNAc
In short: as §1

[22] = biological target: Gal(b1-4)GlcNAc(b1-3)Gal(b1-4)GlcNAc(b1-3)Gal(b1-4)GlcNAc(b1-3)Gal(b1-4)GlcNAc(b1-2)[Gal(b1-4)GlcNAc(b1-3)Gal(b1-4)GlcNAc(b1-3)Gal(b1-4)GlcNAc(b1-3)Gal(b1-4)GlcNAc(b1-6)]Man(a1-6)[Gal(b1-4)GlcNAc(b1-3)Gal(b1-4)GlcNAc(b1-3)Gal(b1-4)GlcNAc(b1-3)Gal(b1-4)GlcNAc(b1-2)Man(a1-3)]Man(b1-4)GlcNAc(b1-4)[Fuc(a1-6)]GlcNAc
In short: as §1

[23] = biological target: Gal(b1-4)GlcNAc(b1-3)Gal(b1-4)GlcNAc(b1-3)Gal(b1-4)GlcNAc(b1-3)Gal(b1-4)GlcNAc(b1-3)Gal(b1-4)GlcNAc(b1-3)Gal(b1-4)GlcNAc(b1-2)Man(a1-3)[Gal(b1-4)GlcNAc(b1-3)Gal(b1-4)GlcNAc(b1-3)Gal(b1-4)GlcNAc(b1-3)Gal(b1-4)GlcNAc(b1-3)Gal(b1-4)GlcNAc(b1-3)Gal(b1-4)GlcNAc(b1-2)Man(a1-6)]Man(b1-4)GlcNAc(b1-4)GlcNAc
In short: as §1

[24] = biological target: Gal(b1-4)GlcNAc(b1-6)GalNAc
In short: as §1

[25] = biological target: Gal(b1-4)GlcNAc(b1-6)[Gal(b1-3)]GalNAc
In short: as §1

B1: RBMC1 (Vibrio cholerae) (protein)
chain: QQSQRVVTADNLMYLRSGFAIDAIGTTVNNLVGGPVQGTNGGVLRAPIALDQLQSVEVTSGLYNWGGYHIVAIKFTMKDGSSVLLGSTHYASNKKVETYTVPQGKRIKQINVWTGGWLVEGFQFVY
Fuc(a1-2)Gal
  glycan array binding signal (z-score): -0.366
[1]
  glycan array binding signal (z-score): 1.37
[2]
  glycan array binding signal (z-score): -0.436
Fuc(a1-2)Gal(b1-4)Glc6S
  glycan array binding signal (z-score): -0.119
Fuc(a1-2)Gal(b1-4)GlcNAc
  glycan array binding signal (z-score): -0.362
Fuc(a1-2)[Gal(a1-3)]Gal
  glycan array binding signal (z-score): -0.15
[3]
  glycan array binding signal (z-score): -0.324
[4]
  glycan array binding signal (z-score): -0.311
[5]
  glycan array binding signal (z-score): 0.123
[6]
  glycan array binding signal (z-score): -0.299
[7]
  glycan array binding signal (z-score): -0.164
[8]
  glycan array binding signal (z-score): -0.378
Fuc(a1-4)GlcNAc
  glycan array binding signal (z-score): -0.041
[9]
  glycan array binding signal (z-score): 2.77
Gal(a1-3)GalNAc
  glycan array binding signal (z-score): -0.237
[10]
  glycan array binding signal (z-score): 1.41
Gal(a1-4)Gal(b1-4)GlcNAc
  glycan array binding signal (z-score): -0.178
[11]
  glycan array binding signal (z-score): 3.8
Gal(a1-4)GlcNAc
  glycan array binding signal (z-score): -0.353
[12]
  glycan array binding signal (z-score): 2.48
[13]
  glycan array binding signal (z-score): 0.912
[14]
  glycan array binding signal (z-score): -0.049
[15]
  glycan array binding signal (z-score): -0.266
[16]
  glycan array binding signal (z-score): -0.311
[17]
  glycan array binding signal (z-score): -0.3
[18]
  glycan array binding signal (z-score): -0.36
[19]
  glycan array binding signal (z-score): -0.354
[20]
  glycan array binding signal (z-score): 1.72
[21]
  glycan array binding signal (z-score): 2.64
[22]
  glycan array binding signal (z-score): -0.194
[23]
  glycan array binding signal (z-score): 0.712
[24]
  glycan array binding signal (z-score): -0.186
[25]
  glycan array binding signal (z-score): 0.163

Reference: the supplement of paper PMC8728848
